# HT1080 IDH1KD tx: qHTS for induction of synthetic lethality in tumor cells producing 2HG: qHTS for the HT-1080-IDH1KD cell line; hit rate 2% among 360,000; HT-1080 IDH1 knockdown viability, ATP luminescence, 48 h; Potency, µM (highest dose often 46.1 µM), without a hit: top-dose activity, negative = toxicity, usual class: cytotoxic; AID 686971, 2013;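 note: potency is the fitted concentration of half-maximal effect; 0% = DMSO wells and -100% = cell-free medium wells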
#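 HT-1080-IDH1KD cells (IDH1 knocked down), 750/well in RPMI with 5% FBS, treated with compound 48 h at 37 degrees C. Viability by CellTiter-Glo luminescence, normalised to DMSO and no-cell wells; concentration-response curves classed.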
# HT1080NT lethal: qHTS for induction of synthetic lethality in tumor cells producing 2HG: qHTS for the HT-1080-NT fibrosarcoma cell line; HT-1080-NT fibrosarcoma viability, CellTiter-Glo ATP luminescence, 48 h; Potency, µM (highest dose often 46.1 µM), for inactives: at the top dose activity, negative = less viability, usual class: cytotoxic; hit rate 1.6% among 360,000; AID 686970, 2013;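 note: NT is the 2HG producing partner of a matched IDH1 knockdown line; potency is the fitted concentration of half-maximal effect; 0% = DMSO-treated cells and -100% = media-only wells without cells; nearly all actives have a fitted effect of over 55% in size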
#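 Compounds were tested in concentration-response format on HT-1080-NT cells for 48 hours at 37 degrees C. Cell viability came from CellTiter-Glo luminescence; curves were classified by r2, response magnitude and activity.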
# TDP1 cell noCPT: qHTS for Inhibitors of human tyrosyl-DNA phosphodiesterase 1 (TDP1): qHTS in cells in absence of CPT; hit rate 15% among 420,000; AID 686978, 2013; Potency, µM (doses to about 46.2 µM), for inactives: top-dose activity change, negative = growth inhibition, most hits filed as inhibitors; DT40 Tdp1-/- hTDP1 cells, no CPT, ATP luminescence, 48 h; note: potency is the fitted concentration of half-maximal effect; nearly all actives have a fitted effect of over 55% in size
#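 Stably hTDP1-transfected Tdp1-null chicken DT40 cells were treated with library compounds minus camptothecin and grown for at least 48 hr at 37 °C, after which cellular ATP was quantified by luminescence.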
# IL-1B inflam inh: qHTS for Inhibitors of Inflammasome Signaling: IL-1-beta AlphaLISA Primary Screen. THP-1 LPS/ATP IL-1B secretion, AlphaLISA, 16 h; stronger effect = lower value. activity change, % at 57.5 µM. hit rate 4.7% among 360,000. AID 743279, 2014; in the data active = activity change below about -50%; inconclusive = mostly about -30% to -49%
#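 Secreted IL-1B measured by AlphaLISA bead assay after 16 h compound exposure of THP-1 cells; compounds (final up to 57.5 uM) added 1 h before LPS (250 ng/mL) and ATP (1.25 mM) stimulation; lower signal means less secretion.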
# DT40 TDP1 CPT: qHTS for Inhibitors of human tyrosyl-DNA phosphodiesterase 1 (TDP1): qHTS in cells in presence of CPT. chicken DT40 Tdp1-/-;hTDP1 cells + 20 nM CPT, ATP luminescence, 48 h. Potency, µM (top dose mostly 46.2 µM), without a hit: at the highest dose activity change, negative = growth inhibition, hits mostly inhibitors. hit rate 12% among 420,000. AID 686979, 2013; note: potency is the fitted concentration of half-maximal effect; nearly all actives have a fitted effect of over 55% in size
#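 Chicken DT40 Tdp1-/- cells stably complemented with human TDP1 were seeded at 400 cells/well in medium containing 20 nM camptothecin, exposed to pin-transferred compounds, and grown at 37 °C for at least 48 hr. Viability was read as ATP luminescence.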
# * = called active by the depositor; u = inconclusive; x = not tested or not shown. An excerpt weighted towards active compounds, which were near 19% of everything screened. Unless noted, calls come from the whole dose curve; as a rule, active = well fitted curve in the direction sought with a large enough effect; inconclusive = small, poorly fitted or top-dose-only effect, or another doubt; inactive = no such curve, though single readings can be large; an effect the other way counts as inactive or inconclusive. Unless noted, % is set by controls: 0 for no effect and ±100 for the full control effect.
SMILES,HT1080 IDH1KD tx,HT1080NT lethal,TDP1 cell noCPT,IL-1B inflam inh,DT40 TDP1 CPT
CC(NC(=O)c1cc(F)ccc1F)c1nnc2n1CCN(Cc1ccccc1O)CC2 (centres undefined),x,x,-26.9%,x,-15.6%
Cn1cc(Cl)c(/C=C(\C#N)S(=O)(=O)c2ccccc2)n1,11.3%,0.9%,1.3%,10.6,2.2%
O=[N+]([O-])c1ccc(N2CCCCCC2)c([N+](=O)[O-])c1,-3.6%,-1.6%,-24.2%,-8.5,-10.9%
CCCC(=O)Nc1nnc(SCc2cc(=O)c3ccc(C)cc3[nH]2)s1,x,x,0.731µM*,x,1.46µM*
COC(=O)C1Cc2c([nH]c3ccccc23)C2(CCN(Cc3ccccc3)CC2)N1 (centres undefined),18.4µM*,18.4µM*,20.6µM*,-86.3*,u
COC(C[C@@H]1O[C@@H]1[C@H](O)[C@@H](C)OCc1ccccc1)OC,13.5%,6.8%,6.0%,6.9,-13.8%
CCOC(=O)c1cc(-c2ccc(OC)cc2F)nc2c1c(C)nn2CCC#N,-0.7%,7.5%,u,-50.0*,u
C/C(CC(=O)Nc1ccc(OCc2ccccc2)cc1)=N\NC(=O)C(=O)Nc1ccc(C)c(Cl)c1,u,18.4µM*,18.4µM*,6.5,u
COc1cc(OC)cc(C(=O)N2CCC(C(=O)NCCc3ccccc3)CC2)c1,1.1%,0.8%,7.31µM*,34.1,7.31µM*
NNC(=O)c1ccc(N2CCCCCC2)c([N+](=O)[O-])c1,u,u,1.7%,-8.9,-2.5%
COc1ccc(N=c2nc(-c3ccccc3)n(-c3ccc(C)cc3)s2)cc1,x,x,3.16µM*,x,4.47µM*
Cc1ccccc1OCC(=O)OCc1cc(=O)n2nc(C3CC3)sc2n1,x,x,-8.9%,x,-15.2%
O=C(CCC1N=C2c3ccccc3N=C(SCc3cccc(Cl)c3)N2C1=O)NCc1cccs1 (centres undefined),x,x,20.6µM*,x,11.6µM*
O=C(CC(CC(=O)c1ccccc1)C(=O)O)c1ccccc1,-1.6%,-10.7%,-12.8%,4.9,-5.8%
CCN1C(=O)C2(Nc3ccccc3-c3nc4ccccc4n32)c2cc(OC)ccc21 (centres undefined),-4.8%,-8.5%,-22.4%,u,-5.4%
Cc1noc(C)c1C(=O)OC(C)C(=O)NC(C)c1ccc(Cl)cc1Cl (centres undefined),0.0%,-1.8%,u,20.1,u
CCOc1ccc(-n2cc(C(=O)N3CCC(C)CC3)c3cc(OC)c(OC)cc3c2=O)cc1,-9.6%,6.3%,14.6µM*,-17.1,16.4µM*
COc1ccc(/C=N/NC(=O)c2ccccc2Cl)cc1CSc1nc2ccccc2s1,u,4.47µM*,4.61µM*,49.9,5.8µM*
O=C(CCCNC(=O)/C(=C\c1ccc(F)cc1)NC(=O)c1ccccc1)OCc1ccccc1,-5.0%,-1.0%,-19.8%,5.6,-9.6%
COc1ccc(Cl)cc1-c1nc(SCC(=O)NC2CCCC2)n[nH]1,-12.9%,-9.1%,u,u,u
CCOC(=O)c1[nH]ncc1CN1CCN(Cc2ccc(C)cc2)C(CCO)C1 (centres undefined),24.5%,8.0%,3.5%,0.1,10.9%
Cc1ccc(NC(=S)NCCSc2ccc(Cl)cc2)c(C)c1,-0.5%,2.5%,u,-5.5,u
CC(=O)Nc1cncc(-c2cccc(C(=O)N3CCOCC3)c2)n1,1.0%,-2.4%,6.51µM*,-2.9,-36.8%
COc1cccc2cc(C(=O)NCc3ccc(Cl)cc3)c(=N)oc12,12.9%,12.8%,u,-90.6*,23.1µM*
O=C(NCC(c1ccco1)N1CCc2ccccc21)c1ccccc1 (centres undefined),-15.1%,-24.3%,u,-17.2,u

# Compound activity as filed in PubChem.
